Screening data (PubChem BioAssay)
HRas wt GTP: modulators of GTP binding to HRas wildtype, primary screen, biochemical, bead-based flow cytometry, multiplex; GST-Ras wt beads, Bodipy-FL-GTP binding; actives lie on both sides; GTP binding activity, % at 10 µM; hit rate 0.14% among 190,000;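 active means GTP binding activity at least 20% away from the 100% baseline, either lowered as inhibitor or raised as activator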;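 further: 0% = unlabeled GTP competition control and 100% = no-compound control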
Target sequence (P01112 whole entry, looked up): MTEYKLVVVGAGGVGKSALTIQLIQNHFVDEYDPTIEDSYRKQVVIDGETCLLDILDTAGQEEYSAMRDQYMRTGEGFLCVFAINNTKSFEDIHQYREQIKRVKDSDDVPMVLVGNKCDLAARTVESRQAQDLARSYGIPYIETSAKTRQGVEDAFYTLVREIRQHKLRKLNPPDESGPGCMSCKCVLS
Rab7 wt GTP bind: modulators of GTP binding to Rab7, primary screen, biochemical, wildtype, multiplex bead flow cytometry | Rab7 GTPase wild type (dog), Bodipy-FL-GTP binding | GST-Rab7 beads, fluorescent GTP binding; actives lie on both sides; untreated = 100%, excess cold GTP = 0% | GTP binding activity (percent of control), % at 10 µM | hit rate 0.055% among 190,000 | AID 758, 2007;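 active means fluorescent GTP binding to Rab7 beads changed by at least 20 points from the 100% baseline, either direction, mostly lower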;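 further: median green fluorescence of bound Bodipy-FL-GTP per Rab7 bead population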
Rac1 wt modul: wildtype Rac1 GTP binding modulators, primary screen, biochemical, GST-Rac1 beads, flow cytometry, multiplex. Ras-related C3 botulinum toxin substrate 1 (Homo sapiens), P63000. fluorescent GTP binding; actives lie on both sides; 0 = cold GTP competed, 100 = untreated. GTP binding activity (% of control), % at 10 µM. hit rate 0.27% among 190,000. AID 757, 2007;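 active means GTP binding activity at least 20 points away from the 100% control level, either lower or higher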
Cdc42 wt GTP: modulators of GTP binding to wildtype Cdc42, primary screen, biochemical, multiplex bead flow cytometry, Bodipy-GTP. Cell division control protein 42 homolog (Homo sapiens), P60953. GST-Cdc42 beads; actives lie on both sides. percent activity (GTP binding), % at 10 µM. hit rate 0.2% among 190,000;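 active means percent activity GTP binding at least 20 points away from the 100% baseline, either down as inhibitor or up as activator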;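 further: median bead fluorescence of bound Bodipy-FL-GTP at 100 nM; 0% = excess unlabeled GTP control and 100% = no compound control; below 100% means less GTP binding so inhibitor and above means activator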
Target sequence (P60953 whole entry, looked up): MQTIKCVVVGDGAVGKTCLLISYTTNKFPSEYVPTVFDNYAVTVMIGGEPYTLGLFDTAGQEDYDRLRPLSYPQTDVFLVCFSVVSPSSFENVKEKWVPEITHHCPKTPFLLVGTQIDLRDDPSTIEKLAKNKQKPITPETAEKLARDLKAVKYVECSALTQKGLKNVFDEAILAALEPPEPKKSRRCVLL
Rab2A wt mod: modulators of GTP binding to Rab2A wildtype, primary screen, biochemical, dog, bead-based flow cytometry, multiplex; GTP binding activity, % at 10 µM; hit rate 0.19% among 190,000; AID 760, 2007; GST-Rab2 wt beads, Bodipy-GTP binding;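 active means GTP binding activity at least 20 points away from 100%, either lowered or raised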;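 further: 0% = beads with excess unlabeled GTP and 100% = no-compound control corrected for plate trend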
Rac1 act GTP bind: GTP binding modulators of activated mutant Rac1, primary screen, biochemical, bead-based flow cytometry, multiplex, fluorescent GTP | Ras-related C3 botulinum toxin substrate 1 (Homo sapiens), P63000 | GST-Rac1 activated beads; actives lie on both sides; 100% means binding = to untreated wells | percent activity (GTP binding), % at 10 µM | hit rate 0.11% among 190,000 | AID 764, 2007;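 active means GTP binding at least 20 percentage points away from the 100% baseline, in either direction, so actives lie on both sides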
Active calls of the source: *; [ ] = dose if it differs, or a comment. Compounds with a hit are over-represented: about 0.4% of the library has one in this group of screens.

How did Cc1ccc(CN2CCN(Cc3cn[nH]c3C3CCCCC3)CC2CCO)cc1 (stereo unspecified) do in these assays?
HRas wt GTP: 97.0; Rab7 wt GTP bind: 98.0; Rac1 wt modul: 98.0; Cdc42 wt GTP: 97.0; Rab2A wt mod: 95.0; Rac1 act GTP bind: 94.0

What do the screens show for `O=C(CCc1ccc(S(=O)(=O)NCCc2ccccc2)cc1)Nc1ccc2c(c1)OCO2`?
HRas wt GTP: 39.0*; Rab7 wt GTP bind: 24.0*; Rac1 wt modul: 33.0*; Cdc42 wt GTP: 35.0*; Rab2A wt mod: 34.0*; Rac1 act GTP bind: 35.0*

What do the screens show for `COC(=O)c1ccc2nc(Nc3nc4c(F)cc(F)cc4s3)sc2c1`?
HRas wt GTP: 85.0; Rab7 wt GTP bind: 85.0; Rac1 wt modul: 81.0; Cdc42 wt GTP: 82.0; Rab2A wt mod: 79.0*; Rac1 act GTP bind: 80.0

Results for CC(=O)Nc1ccc(N2C(=O)c3ccc(C(=O)Nc4nnc(SCc5ccc(F)cc5)s4)cc3C2=O)cc1 ?
HRas wt GTP: 73.0*; Rab7 wt GTP bind: 94.0; Rac1 wt modul: 99.0; Cdc42 wt GTP: 97.0; Rab2A wt mod: 97.0; Rac1 act GTP bind: 93.0

Results for CCOC(=O)C1=C(N)OC(CCl)=C(C#N)C1c1ccsc1 (stereo unspecified) ?
HRas wt GTP: 98.0; Rab7 wt GTP bind: 98.0; Rac1 wt modul: 100.0; Cdc42 wt GTP: 103.0; Rab2A wt mod: 100.0; Rac1 act GTP bind: 99.0

Results for CC(Sc1nnc(NC2CCCCC2)s1)C(=O)Nc1ccc2c(c1)C(=O)c1ccccc1C2=O (stereo unspecified) ?
HRas wt GTP: 82.0; Rab7 wt GTP bind: 84.0; Rac1 wt modul: 75.0*; Cdc42 wt GTP: 89.0; Rab2A wt mod: 77.0*; Rac1 act GTP bind: 88.0

What do the screens show for `Cc1cc2nc(/C(C#N)=C/c3ccncc3)[nH]c2cc1C`?
HRas wt GTP: 92.0; Rab7 wt GTP bind: 96.0; Rac1 wt modul: 86.0; Cdc42 wt GTP: 87.0; Rab2A wt mod: 94.0; Rac1 act GTP bind: 89.0

Results for Cc1ccc(N=Nc2c(N)[nH]n3c(=O)cc(-c4ccccc4)nc23)cc1 ?
HRas wt GTP: 85.0; Rab7 wt GTP bind: 83.0; Rac1 wt modul: 79.0*; Cdc42 wt GTP: 79.0*; Rab2A wt mod: 78.0*; Rac1 act GTP bind: 77.0*

How did O=C(N/N=C/c1ccc([N+](=O)[O-])o1)c1cn(-c2ccccc2)nc1-c1ccc(Cl)cc1 do in these assays?
HRas wt GTP: 81.0; Rab7 wt GTP bind: 98.0; Rac1 wt modul: 79.0*; Cdc42 wt GTP: 81.0; Rab2A wt mod: 82.0; Rac1 act GTP bind: 86.0

What do the screens show for `COc1ccc(NC2CS(=O)(=O)CC2NCc2ccccc2)cc1` (stereo unspecified)?
HRas wt GTP: 98.0; Rab7 wt GTP bind: 93.0; Rac1 wt modul: 101.0; Cdc42 wt GTP: 99.0; Rab2A wt mod: 98.0; Rac1 act GTP bind: 98.0

What do the screens show for `Cc1c(C(=O)N2CCc3ccccc3C2)oc2ccc(S(=O)(=O)N3CCCCCC3)cc12`?
HRas wt GTP: 111.0; Rab7 wt GTP bind: 108.0; Rac1 wt modul: 131.0*[activator]; Cdc42 wt GTP: 105.0; Rab2A wt mod: 112.0; Rac1 act GTP bind: 108.0

How did Cc1nn2c(COc3ccc(NC(=O)c4ccccc4Cl)cc3)nnc2c2ccccc12 do in these assays?
HRas wt GTP: 93.0; Rab7 wt GTP bind: 95.0; Rac1 wt modul: 93.0; Cdc42 wt GTP: 97.0; Rab2A wt mod: 92.0; Rac1 act GTP bind: 95.0

Results for Cc1ccc(/C=N/N(C)C2=NS(=O)(=O)c3ccccc32)o1 ?
HRas wt GTP: 66.0*; Rab7 wt GTP bind: 90.0; Rac1 wt modul: 64.0*; Cdc42 wt GTP: 64.0*; Rab2A wt mod: 65.0*; Rac1 act GTP bind: 82.0

What do the screens show for `COc1ccc2nc(/C(C#N)=C\c3ccc(C(=O)O)cc3)[nH]c2c1`?
HRas wt GTP: 86.0; Rab7 wt GTP bind: 96.0; Rac1 wt modul: 77.0*; Cdc42 wt GTP: 78.0*; Rab2A wt mod: 86.0; Rac1 act GTP bind: 85.0
